Assay outcomes deposited in PubChem by several laboratories.
AF4-AF9 inh – inhibitors of AF4 peptide binding to AF9, primary screen, biochemical, AlphaScreen, biotin-AF4 peptide, FLAG-AF9, single point. Protein AF-9 (Homo sapiens), P42568. 350,000 tested, 0.47% active. AID 651704, 2012. inhibition, % at 10 µM;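 active = every replicate reaching a set inhibition limit, whatever the replicate mean, cut at about 25% in these data; inconclusive = mean inhibition reaches that limit but some replicates miss it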;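 also: 0% = plate neutral control median and 100% = total signal loss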
SMARCA2 act – SMARCA2 (BRM) function activators, primary screen, cell-based, luminescence, high throughput | MG213 cells, MMTV-luciferase reporter, dexamethasone, overnight | activation, % at 9.1 µM | 370,000 tested, 1% active; in the data active = activation above about 7.8%;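 also: 0% = vehicle wells and 100% = reference activator wells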
Wnt act – Wnt/beta-catenin pathway activators, primary screen, cell-based, plate reader, single point | Wnt/beta-catenin reporter cell assay, activator | activation, % at 9.35 µM | 300,000 tested, 1.2% active | AID 743398, 2014; in the data active = activation above about 30%, passing the limit was not always enough; inconclusive = no clear call, values can overlap the other calls;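 also: 0% = neutral control wells and 100% = positive control wells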
FGF22 binding – binders of human FGF22 protein, primary screen, FGF22 synaptogenesis inhibitor project, biophysical, thermal shift, single point. recombinant FGF22 thermal shift, SYPRO orange fluorescence; percent of sucrose octasulfate shift, DMSO zero. AID 651658, 2012. Fibroblast growth factor 22 (Homo sapiens), Q9HCT0. 340,000 tested, 1.5% active. activity (Tm shift, normalised), % at 9.99 µM;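 active = mean Tm shift, scaled 0 neutral to 100 positive control, at about 1.3% or above, every replicate too, limit read from the data; inconclusive = no clear call, values can overlap the other calls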
Target sequence (Q9HCT0 whole entry, looked up): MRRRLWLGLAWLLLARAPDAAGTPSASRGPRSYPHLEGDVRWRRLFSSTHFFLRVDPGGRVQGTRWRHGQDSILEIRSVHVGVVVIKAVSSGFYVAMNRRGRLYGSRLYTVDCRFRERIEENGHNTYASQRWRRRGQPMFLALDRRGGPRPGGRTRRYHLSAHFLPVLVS
esBAF inh – Bmi1 luciferase reporter increase in mESCs, primary screen, esBAF inhibitor project, mouse ES cells, Bmi1 luciferase knock-in, single point. 24 h; 100% = twice the neutral-well signal. 350,000 tested, 2% active. reporter increase, % at 12.5 µM; in the data active = activation above about 40%; inconclusive = no clear call, values can overlap the other calls;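 also: 0% = median of the plate's neutral control wells and 100% = double that signal; a rise in the Bmi1 reporter signal indicates esBAF inhibition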
MITF act – activators of MITF-driven TRPM1 promoter reporter, primary screen, cell-based, SK-MEL-5, luciferase, single point; activation, % at 12.5 µM; 300,000 tested, 0.75% active; SK-MEL-5 TRPM1-promoter luciferase, 24 h; % of positive control, neutral wells = 0;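 active = mean activation of at least 80% with every replicate also reaching 80%; inconclusive = mean reaches 80% but some replicate falls short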;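 also: 0% = neutral control wells and 100% = parthenolide positive control wells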
Numbers without * were called inactive; ? = inconclusive; . = no result shown. Hits are enriched below; roughly 4.3% of the tested compounds scored in any of these assays.

SMILES	AF4-AF9 inh	SMARCA2 act	Wnt act	FGF22 binding	esBAF inh	MITF act
CCNC(=O)n1cc(-n2cncn2)c(-c2ccccc2)n1	-1	-3	-1	43*	-1	-7
C[C@H]1CCCCO[C@H](CN(C)S(=O)(=O)c2ccccc2)[C@@H](C)CN([C@@H](C)CO)C(=O)c2cc(NC(=O)CCC(F)(F)F)ccc2O1	-3	.	.	0	-1	.
C=CCOc1ccccc1CN1CCC(CO)(CCOc2ccccc2)CC1	3	3	-1	43*	-15	11
COCCNC(=O)C[C@H]1C[C@@H]2c3cc(NC(=O)NC4CCCCC4)ccc3O[C@@H]2[C@@H](CO)O1	1	.	.	0	-2	.
COc1ccc(C2C(C(=O)N3CCN(c4ccccc4Cl)CC3)CC(=O)N2c2ccc(OC)cc2)cc1 (stereo unspecified)	.	-1	.	.	.	.
O=C(Nc1cccc(-c2ccc(N3CCOCC3)nn2)c1)c1ccccc1	-6	8	25	1	34	?
O=[N+]([O-])c1cc(CN2CCN(c3ccccc3)CC2)c(O)c2ncccc12	16	-2	-5	43*	-40	-74
Cc1ccc(-c2nc3ccccc3[nH]2)cc1NC(=O)c1ccco1	.	5	2	.	37	29
Cc1cccc([N+](=O)[O-])c1NC(=O)COC(=O)C1CCCO1 (stereo unspecified)	?	-3	1	0	-4	3
O=C(CCCc1ccccc1)NC12CC3CC(CC(C3)C1)C2	-3	6	0	0	54*	102*
Cc1ccc(C(=O)Nc2cccc(-c3ccc(N4CCOCC4)nn3)c2)cc1[N+](=O)[O-]	-1	6	33*	0	41*	103*
CCOc1ccc(NC(=O)c2nnn(CC(=O)Nc3ccccc3OC)c2N)cc1	.	-1	.	.	44*	16
COc1cccc(NC(=O)Nc2ccc3c(c2)C(=O)N(C)[C@@H]2CC[C@H](CC(=O)NCCc4ccccc4)O[C@@H]2CO3)c1	0	.	.	0	3	.
CCN(CC)C(=O)c1ccc(/C=C/c2c[nH]c3ccccc23)[n+](C)c1	.	3	-2	.	0	-9
O=C(Nc1nccs1)c1ccc(-c2ccc(Cl)cc2Cl)o1	-7	0	-1	0	.	8
CO/N=C/C(C#N)=C/c1cc(C(=O)c2ccc(F)cc2)cn1C	0	-1	.	43*	.	15
COc1ccc(NC(=O)Nc2ccc3nonc3c2)cc1	0	3	39*	0	.	.
CCc1cccc2c(C(=O)C(F)(F)F)cn(CC(=O)NCC3CCCO3)c12 (stereo unspecified)	-2	-1	.	0	.	4
CN1CCN(C(=O)c2ccccc2NC(=O)c2sc3ccccc3c2Cl)CC1	1	3	2	0	-1	.
COCC(=O)Nc1ccc2c(c1)[C@H]1C[C@H](CC(=O)N(C)C)O[C@H](CO)[C@H]1O2	-1	.	.	0	2	.
COc1ccc(C2CC(c3ccc4ccccc4c3)=NN2C(=O)COC(=O)C2CCC(=O)N2)cc1 (stereo unspecified)	15	4	45*	0	.	75
C[C@@H]1CN([C@H](C)CO)C(=O)c2cc(-c3ccccc3F)cnc2O[C@H]1CN(C)C(=O)NC1CCCC1	-3	.	.	0	2	.
CCC(Sc1nc2ccccc2c(=O)n1CCN1CCOCC1)C(=O)NCc1cccnc1 (stereo unspecified)	.	0	-5	.	10	.
N#C[C@H]1[C@@H](c2ccc(C3=CCCC3)cc2)[C@H](CO)N1C(=O)C1CCC1	-2	.	.	0	0	.
CCOc1ccc(NC(C(=O)Nc2cccc(C(C)=O)c2)c2ccccc2)cc1 (stereo unspecified)	-13	-3	2	0	.	9
SMILES	AF4-AF9 inh	SMARCA2 act	Wnt act	FGF22 binding	esBAF inh	MITF act
CCSc1nsc(NC(=O)Nc2ccccc2F)n1	3	3	7	0	36	14
CCCN(CCC)c1nc2ccccc2nc1C(C#N)C(=O)OCCOC (stereo unspecified)	.	0	.	.	-7	91*
COc1ccc(-c2ccc3c(c2)[C@@H]2[C@@H](CCN2C(=O)CN2CCOCC2)[C@@H](CO)N3)cc1	0	.	.	0	49*	.
CN(C)S(=O)(=O)c1ccc(NC(=O)CN2CCC(Cc3ccccc3)CC2)cc1	-7	-4	0	44*	-6	0
O=c1sc(/C=N/Nc2ccccc2)c(Cl)n1Cc1ccccc1	2	5	46*	0	.	56
CC(C)NC(=O)Nc1cccc2c1O[C@@H](CN(C)S(=O)(=O)c1cccs1)[C@@H](C)CN([C@H](C)CO)C2=O	.	.	.	.	-2	.
CCCNC(=O)[C@@H]1[C@@H](CO)[C@@H]2Cn3c(ccc(-c4cccc(F)c4)c3=O)[C@@H]2N1C(C)=O	-2	.	.	0	2	.
COCC(=O)Nc1ccc2c(c1)OC[C@@H](C)N(Cc1ccccc1F)C[C@H](C)[C@H](OC)CN(C)C2=O	3	.	.	0	2	.
CN(CC(=O)NC1CC(C)(C)NC(C)(C)C1)S(=O)(=O)c1cc(Cl)ccc1Cl	-1	0	0	43*	-1	-1
CCCc1ccc2oc(C(=O)N3CCC(N4CCCC(O)C4)CC3)c(C)c2c1 (stereo unspecified)	0	0	-3	0	3	9
CC(=O)c1cnc2scnn2c1=O	-1	4	-1	43*	-5	-3
CN(C)c1ccc(NC(=S)NC(=O)/C=C/c2ccc(Cl)cc2)cc1	.	5	27	.	46*	57
N#C[C@@H]1[C@H](c2ccccc2C2=CCCCC2)[C@@H](CO)N1C(=O)Cc1ccncc1	-2	.	.	.	.	.
COc1ccc(/C(C)=N/Nc2nccnc2Cl)cc1	1	7.9*	29	0	46*	65
N#C/C(=C\c1cccs1)C(=O)Nc1ccccn1	3	4	74*	0	.	89*
COc1cccc(OCc2cc(C(=O)N3CCN(c4ccccc4O)CC3)no2)c1	0	2	26	0	49*	97*
O=C(C[C@@H]1C[C@@H]2c3cc(NC(=O)CC4CC4)ccc3O[C@@H]2[C@@H](CO)O1)NCc1cccc(F)c1	0	.	.	0	5	.
C=CCNCC(=O)N1N=C(c2ccc3ccccc3c2)CC1c1ccc(OC)cc1 (stereo unspecified)	20	0	10	43*	.	-5
C[C@@H](NC(=O)C[C@H]1C[C@H]2c3cc(NC(=O)C4CCC4)ccc3O[C@H]2[C@@H](CO)O1)c1ccccc1	-1	.	.	.	0	.
